According to ChEMBL document CHEMBL4888484, “Replenishing the malaria drug discovery pipeline: Screening and hit evaluation of the MMV Hit Generation Library 1 (HGL1) against asexual blood stage Plasmodium falciparum ,using a nano luciferase reporter read-out” (2022):
Hit rate of the full screen: of about 150,000 compounds, about 540 (0.36%) showed an effect of 50% or more. The entries come from a sample that favours strong results as a whole.

Each compound was assayed on Plasmodium falciparum (assay: Primary screen in NF54 nanoGlo assay, in single point, at 2uM, 72h; a lower Z score goes with more inhibition). Conditions: timepoint 72 hour.
Type: functional, Erythrocyte

Compound	% Inhibition	Z score
CCn1nccc1-c1cnc2nc(C)nn2c1	-6%	0.88
Cc1nn(C(C)(C)C)c2nc(C3CC3)cc(C(=O)N(C)c3ccccc3)c12	55%	-8.04
Cc1cc(F)ccc1C(=O)NCc1nnc(C)n1C1CC1	-2%	0.34
CC(C)c1nc(O)cc(CN2CCCCC2)n1	33%	1.16
Cc1cc(C)cc(NC(=O)c2c(C)sc3ncnc(N4CCCC4)c23)c1	-2%	0.31
Cc1ccc([N+]2=C3CCCCCN3C[C@]2(O)c2ccc(OC(F)F)cc2)cc1	-12%	1.97
COC(=O)[C@@H]1C[C@@H](O)CN1Cc1ccncc1Cl	-4%	0.5
Cc1ccc(-c2cn[nH]c2[C@H]2CCCN(C(=O)C(C)(C)O)C2)cc1	-14%	2.64
CC(CCO)C1(CNC(=O)NCC2CCCO2)CCC1 (stereo not drawn)	-7%	1.25
COc1cc(F)c(C(C)NC2C[C@@H]3COC[C@H]23)cc1OC (stereo partly drawn)	-1%	0.15
CC(C)(C)OC(=O)C1C[C@@H](N)[C@@H](n2cc(C(C)(C)C)nn2)C1 (stereo partly drawn)	-7%	1.24
c1cc(-c2ccc(N3CCNCC3)nn2)ccn1	5%	-1.03
Cc1ccccc1Cc1c(C)[nH]c2[nH]n(-c3ccccc3)c(=O)c2c1=O	10%	-1.18
COc1ccc(CC(=N)Nc2cc3cc(OC)c(OC)cc3c(Cc3ccc(OC)c(OC)c3)n2)cc1OC	85%	-9.78
O=c1[nH]c2ccc(NCc3cc(Cl)ccc3OCc3ccccc3F)cc2[nH]1	2%	-0.36
CCCC(C)NC(=O)C(C)NC1CCN(C(C)=O)CC1CC (stereo not drawn)	-2%	0.22
O=C(CNC(=O)NC1CC1)NCCc1cc(F)cc2c1OCOC2	-2%	0.2
Cc1ccnc(N2CCC(O)(Cn3ccnc3)CC2)n1	-12%	1.12
CN1CCC(N2CCC(CN(Cc3ccncc3)C3CCOCC3)CC2)CC1	0%	0
Cc1cnccc1NCCNCc1ccnc(C(C)C)n1	-15%	1.39

Compound	% Inhibition	Z score
O=C(N[C@H]1CCn2nccc2C1)c1ccc(OC(F)F)cn1	-8%	0.97
Cn1ccc(NS(=O)(=O)c2cccc3c2N=S=N3)n1	-1%	0.06
CCOC1CC(NC2CC(c3ccc(F)cc3)C2)C12CCC2 (stereo not drawn)	85%	-15.92
COC(=O)C1(NC(=O)OC(C)(C)C)CC(CN2CCN(C)CC2)C1 (stereo not drawn)	10%	-2.05
CC1(CO)CCCC1NCC(C)(O)C(F)(F)F (stereo not drawn)	33%	-3.73
S=c1cc(-c2ccccc2)n(CCCc2ccccc2)c2c1CCCC2	-6%	0.85
N#Cc1cccc(-c2ccnc(N[C@H]3CO[C@H]4[C@@H]3OC[C@@H]4NC(=O)c3ccc(C(F)(F)F)cc3)n2)c1	-7%	1.07
COc1ccc(Cc2n[nH]c3c2CN(Cc2nccs2)CC3)cc1OC	6%	-0.85
Cc1cccc(C(=O)Nc2nc3cc4sc(NC(=O)c5cccc(C)c5)nc4cc3s2)c1	64%	0.77
Cc1cncc(C(=O)NC[C@@H](CO)Cc2ccc(Cl)cc2)c1	-7%	0.93
COc1ccc(N2CCN(C(=O)c3ccn4c(-c5ccccc5)nnc4c3)CC2)cc1	-3%	0.29
CC(C)(C)OC(=O)N1CC(CNC2(c3ncon3)CCC2)C1	9%	-1.69
CCn1c(N2CCC[C@H](C(=O)NCc3cccc(Cl)c3)C2)cc(=O)n(C)c1=O	-20%	3.09
Cn1c(N)c(S(=O)(=O)N2CCN(c3ccccc3Cl)CC2)c(=O)n(C)c1=O	59%	-11.06
CCN(CC)CCNCc1cccc(Cl)c1Cl	-2%	0.28
O=C(O)c1cccc(CN2CCc3nc(C4CC4)ncc3C2)c1	-13%	1.45
CCCC1CCC(OC(=O)c2ccc(C(=O)OC3CCC(CCC)CC3)nc2)CC1 (stereo not drawn)	74%	-10.02
COc1ccnc(NCCCNc2nccc(OC)n2)n1	-4%	0.53
Cc1nc(N(C)C)cc(N2CCN(C(=O)C3CCCC3)CC2)n1	-17%	1.88
O[C@@H](CNCCCn1ccnc1)COc1ccc(Cl)cc1Cl	26%	-2.66

Compound	% Inhibition	Z score
O=C(CNC(=O)c1ccc(C(F)(F)F)cc1)Nc1cnc2c(c1)COCC2	34%	-4.64
CCOC(=O)CCn1cc(F)c(=O)[nH]c1=O	74%	-6.55
CC1=CN(c2ccc(Br)cc2)C(=O)N(c2ccccc2)N=C1C	-45%	5.24
O=C(c1cncc(N2CCOCC2)c1)N1CCn2c1nc1ccccc12	-9%	1.5
COc1ccccc1Cn1cnc2c1c(=O)n(C1CCCCC1)c(=O)n2-c1ccccc1Cl	69%	-6.45
c1ccc(-c2noc(C3CCN(c4ccc5nncn5n4)CC3)n2)nc1	-18%	2.08
O=C(Nc1onc2c1CCC2)c1ccc2ncsc2c1	0%	0.01
COc1cccc(S(=O)(=O)N2CCC(OCCOCc3ccccc3)CC2)c1	40%	-0.89
CC(C)[C@H]1CN(C(=O)c2nc(C(F)(F)F)n3c2CCCC3)CCN1	-15%	1.9
CC(C)[C@@H]1CC[C@H](C)C[C@H]1OC(=O)Cn1cc(-c2ccc(Cl)cc2)[n+]2c1CCC2	79%	-6.99
CN1C(=O)[C@@H]2CCCCN2c2ccc(C(=O)N3CCN(C(=O)c4ccco4)CC3)cc21	1%	-0.14
CCc1nccc(-c2c(-c3ccccc3)ncn2CCN2CCOCC2)n1	-6%	0.83
O=C(O)c1cc(NS(=O)(=O)c2cc(F)ccc2F)ccc1N1CCCCCC1	-4%	0.67
CN(Cc1ccc(-c2ccccc2)cc1)c1cc([C@H]2C[C@@H](N)C2)nc(N)n1	64%	-8.85
O=C1O[C@H]2CN(CCCc3ccccc3)C[C@H]2N1Cc1ccccn1	-16%	1.43
O=C(NC(C1CC1)C1CC1)c1coc(COc2cccc(F)c2)n1	-6%	1.01
CC1CCC(O)(CS(=O)(=O)Cc2nccs2)CC1 (stereo not drawn)	-8%	1.13
O=C(Nc1onc2c1CCC2)c1ccc2ccccc2c1	76%	-8.19
COc1cccc(Cn2c(=O)c3sccc3n(CC(=O)Nc3ccc(N(C)C)cc3)c2=O)c1	37%	-1.71
